Measurements published in the supplement of paper PMC13380429.
Counter-ions that a name gives are not always drawn. A number with no mark means an inactive call.

Tested on: Vero E6 infected with SARS-CoV-2
Test: inhibition of SARS-CoV-2 cytopathic effect; higher = more antiviral protection, active = above 15
Details: 48 h

SMILES | inhibition of SARS-CoV-2 cytopathic effect (1 nM) [%] | inhibition of SARS-CoV-2 cytopathic effect (8.33 nM) [%] | inhibition of SARS-CoV-2 cytopathic effect (100 nM) [%] | inhibition of SARS-CoV-2 cytopathic effect (833.33 nM) [%] | inhibition of SARS-CoV-2 cytopathic effect (10000 nM)
Nc1nc(=O)n([C@H]2C[C@H](O)[C@@H](CO)O2)cc1F [fdcyd] | 0.4 | 0.55 | -0.04 | 8.53 | -2.15%
O=C(NCCN1CCCCC1)c1ccc(I)cc1 [N-[2-(piperidinylamino)ethyl]-4-iodobenzamide] | 0.64 | 2 | -0.15 | -2.57 | -1.77%
CCCC[C@H](NC(C)=O)C(=O)N[C@H]1CC(=O)NCCCC[C@@H](C(=O)O)NC(=O)[C@H](Cc2c[nH]c3ccccc23)NC(=O)[C@H](CCCNC(=N)N)NC(=O)[C@@H](Cc2ccccc2)NC(=O)[C@H](Cc2c[nH]cn2)NC1=O [bremelanotide] | 1.27 | -1.82 | -0.14 | -2.33 | 0.21%
Oc1ccc([C@H]2COc3cc(O)ccc3C2)cc1 [equol] | -2.73 | -1.03 | -2.88 | 3.83 | 0.31%
O=C(/C=C/c1ccc(O)c(O)c1)OCCc1ccccc1 [caffeic-acid-phenethyl-ester] | -3.4 | -2.75 | -2.14 | 2.36 | 7.5%
Cc1cnc(C(=O)NCCc2ccc(S(=O)(=O)NC(=O)NC3CCCCC3)cc2)cn1 [glipizide] | -3.14 | -1.53 | -0.68 | -1.78 | 0.54%
CCC(=O)NO | 3 | 3.18 | 1.27 | 1.39 | 2.29%
N=c1ccn2c(n1)O[C@H]1[C@H](O)[C@@H](CO)O[C@H]12 [Cyclocytidine HCl] | 1.24 | 1 | 0 | -0.83 | -4.27%
C[C@]12C[C@H](O)[C@H]3[C@@H](CCC4=CC(=O)CC[C@@]43C)[C@@H]1CC[C@@H]2C(=O)CO [corticosterone] | -1.19 | -0.88 | 0.56 | -0.38 | 0.43%
COCCOCCOc1ccc(C2=N[C@@](C)(C(=O)O)CS2)c(O)c1 | -1.16 | 1.76 | 1.19 | 1.75 | 2.16%
CC(C)(C)C(=O)CN1C(=O)[C@H](NC(=O)Nc2cccc(C(=O)O)c2)CN(C2CCCCC2)c2ccccc21 [nastorazepide] | -1.25 | -0.99 | 0.77 | 0.71 | -1.1%
Cc1nnc2n1-c1sc(CCC(=O)N3CCOCC3)cc1C(c1ccccc1Cl)=NC2 [apafant] | 2.67 | -1.44 | 0.93 | 1.94 | 29% (active)
O=Nc1c(O)[nH]c2c(Cl)c(Cl)ccc12 | -0.18 | -0.08 | -2.11 | -0.54 | -3.64%
COc1cc(C)[nH]c(=O)c1CNC(=O)c1c(C)n([C@H](C)C2CCOCC2)c2ccccc12 | -1.12 | -1.57 | 0.4 | -4.34 | -4.06%
CCNC(=O)NS(=O)(=O)c1sc(CC(C)C)cc1-c1ccc(Cn2c(-c3ccccc3)nc(OC)c2C=O)cc1 | -1.39 | -0.39 | 2.26 | 1.08 | 0.67%
CCS(=O)(=O)N(C)[C@@H]1c2cc(C#N)ccc2OC(C)(C)[C@H]1O.CCS(=O)(=O)N(C)[C@H]1c2cc(C#N)ccc2OC(C)(C)[C@@H]1O (racemic) [chromanol-(+/-)] | -3.93 | 0.47 | -1.69 | -0.89 | -1.62%
O=C1C[C@@]2(C(=O)N1)C(=O)N(Cc1ccc(Br)cc1F)C(=O)c1cccn12 [ranirestat] | 0.68 | 1.21 | 2.23 | 3.78 | 1.01%
CCOCCOc1ccccc1C(N)=O [etosalamide] | -2.2 | -0.59 | -5.45 | -5.67 | -2.33%
Cc1cc(OI)c(C(C)C)cc1-c1cc(C(C)C)c(OI)cc1C [thymol-iodide] | -1.11 | -0.04 | -0.16 | 1.69 | -2.32%

SMILES | inhibition of SARS-CoV-2 cytopathic effect (1 nM) [%] | inhibition of SARS-CoV-2 cytopathic effect (8.33 nM) [%] | inhibition of SARS-CoV-2 cytopathic effect (100 nM) [%] | inhibition of SARS-CoV-2 cytopathic effect (833.33 nM) [%] | inhibition of SARS-CoV-2 cytopathic effect (10000 nM)
CN1CCC(CNc2ccc3ncc(-c4cccc(OC(F)(F)F)c4)n3n2)CC1 | 2.01 | 5.2 | 2.97 | -0.97 | 19.8% (active)
Clc1cc(Cl)c(OCC#CI)cc1Cl [haloprogin] | -0.57 | -1.3 | -0.9 | 4.17 | 15.9% (active)
CC(C)[C@H](NS(=O)(=O)c1ccc(-c2ccc(Br)cc2)cc1)C(=O)O | 0.82 | 0.67 | -0.06 | 0.69 | 1.89%
OC(c1ccccc1)C1CCN(CCc2ccccc2)CC1 (stereo not given) | -0.21 | 1.17 | -0.64 | -0.54 | 0.25%
CCCCCCCCCCCCCCCCCCOP(=O)([O-])OC1CC[N+](C)(C)CC1 [perifosine] | 0.3 | -1.34 | -0.76 | -1.89 | -0.93%
CC[C@H](C)[C@H](N)C1=N[C@H](C(=O)N[C@@H](CC(C)C)C(=O)N[C@H](CCC(=O)[O-])C(=O)N[C@H](C(=O)N[C@H]2CCCCNC(=O)[C@H](CC(N)=O)NC(=O)[C@@H](CC(=O)[O-])NC(=O)[C@H](Cc3cnc[nH]3)NC(=O)[C@@H](Cc3ccccc3)NC(=O)[C@H]([C@@H](C)CC)NC(=O)[C@@H](CCCN)NC2=O)[C@@H](C)CC)CS1.[Zn+2] [bacitracin-zinc] | 1.46 | 1.2 | 2.85 | -0.14 | 0.15%
COC(=O)[C@H](NC(=O)c1cc(-c2ccccc2)nc2ccccc12)c1ccccc1 | 2.67 | 2.5 | 0.38 | 0.39 | 1.12%
CN1CCN(c2ccc3ccccc3n2)CC1 [N-methylquipazine] | 0.97 | -1.57 | 0.41 | -1.31 | -0.19%
NNC(=O)c1ccncc1 [isoniazid] | -3.24 | 0.31 | 0.58 | 3.21 | -1.15%
O=C(O)C[C@H](O)C[C@H](O)/C=C/c1c(C2CC2)nc2ccccc2c1-c1ccc(F)cc1 [pitavastatin] | 1.96 | 3.86 | 3.12 | 2.39 | 6.01%
O=S1(=O)OC(c2ccc(O)cc2)(c2ccc(O)cc2)c2ccccc21 [phenolsulfonphthalein] | -0.46 | -1.87 | -1.84 | -1.16 | 3.89%
O=S(=O)(O)NC1CCCCC1 [cyclamic-acid] | -3.13 | 1.15 | 1.07 | 0.19 | -3.53%
CC(C)[C@H](CO)Nc1nc(Nc2cc(N)cc(Cl)c2)c2ncn(C(C)C)c2n1 [aminopurvalanol-a] | 4.14 | 0.51 | -1.34 | -0.35 | -6.98%
CN1CCN(C2CCN(C(=O)Nc3cc(Oc4ccc(NC(=O)C5(C(=O)Nc6ccc(F)cc6)CC5)c(F)c4)ccn3)CC2)CC1 [golvatinib] | 0.88 | 0.74 | 2.78 | 5.87 | 40.8% (active)
O=C(O)[C@H]1CCCN(CCC=C(c2ccccc2)c2ccccc2)C1 (racemic) | -0.52 | -1.42 | -2.13 | -4.16 | -2.22%
CC(C)(C)Nc1nc(Nc2ccc(C(N)=O)cc2)cc(N)c1C#N | -1.51 | -2.29 | -0.39 | -2.89 | -1.36%
CN(Cc1ccccc1)C(=O)[C@H](Cc1ccc2ccccc2c1)NC(=O)[C@@H]1C[C@@H](O)CN1C(=O)c1cn(C)c2ccccc12 | 1.18 | 4.31 | 3.48 | 1.69 | 1.87%
C/C(O)=C(\C#N)C(=O)Nc1cc(Br)ccc1Br | 0.38 | 0.96 | -1.74 | 2.02 | 1.5%
Cc1ccc2c(=O)c3cccc(CC(=O)O)c3oc2c1C | 4.48 | 0.61 | 1.92 | -1.05 | 1.59%
